# Assays:
# Settings in all cases: concentration: 1 μM,replicates: in singlicate; n = 1
# [1] = test system: PIP5K1A
# [2] = test system: PIP5K1C
# [3] = test system: PIP5K2B
# [4] = test system: T1, PIP5K2C
# T1 construct: gene PIP4K2C
# [5] = test system: T2, PKAC-alpha
# T2 construct: gene PRKACA
# [6] = test system: T3, PKAC-beta
# T3 construct: gene PRKACB
# [7] = test system: PKMYT1
# [8] = test system: PKN1
# [9] = test system: PKN2
# [10] = test system: PLK1
# 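Further: KINOMEscan kinase panel screen.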
smiles,measurement,setting,value
Cn1ccc2ncnc(Oc3ccc(NC(=O)Nc4cncc(C(F)(F)F)c4)c(Cl)c3)c21,%Inh,[1],29%
same,%Inh,[2],20%
same,%Inh,[3],6%
same,%Inh,[4],0%
same,%Inh,[5],0%
same,%Inh,[6],0%
same,%Inh,[7],6%
same,%Inh,[8],0%
same,%Inh,[9],0%
same,%Inh,[10],0%
O=C(Nc1ccccc1)c1cccc(Oc2ccc3nccn3n2)c1,%Inh,[1],0%
same,%Inh,[2],23%
same,%Inh,[3],15%
same,%Inh,[4],14%
same,%Inh,[5],5%
same,%Inh,[6],0%
same,%Inh,[7],0%
same,%Inh,[8],26%
same,%Inh,[9],29%
same,%Inh,[10],36%
O=C1NCCc2[nH]c(-c3ccncc3)cc21,%Inh,[1],2%
same,%Inh,[2],12%
same,%Inh,[3],4%
same,%Inh,[4],0%
same,%Inh,[5],34%
same,%Inh,[6],32%
same,%Inh,[7],4%
same,%Inh,[8],77%
same,%Inh,[9],80%
O=C(Nc1cccc(C(F)(F)F)c1)c1cccc(Oc2ccc3nccn3n2)c1,%Inh,[1],0%
same,%Inh,[2],17%
same,%Inh,[3],14%
same,%Inh,[4],10%
same,%Inh,[5],17%
same,%Inh,[6],7%
same,%Inh,[7],9%
same,%Inh,[8],81%
same,%Inh,[9],0%
same,%Inh,[10],50%
CCOC(=O)N1CCC(n2cnc(-c3ccc(F)cc3)c2-c2ccnc(N)n2)CC1 [SB-219952],%Inh,[1],0%
same,%Inh,[2],32%
same,%Inh,[3],2%
same,%Inh,[4],94.4%
same,%Inh,[5],9%
same,%Inh,[6],36%
same,%Inh,[7],32%
same,%Inh,[8],0%
same,%Inh,[9],8%
same,%Inh,[10],23%
CCNCC(Cc1ccccc1)NC(=O)c1cc(Br)c(-c2ccnc3[nH]ccc23)s1.Cl.Cl (centres unmarked) [GSK1383280],%Inh,[1],55%
same,%Inh,[2],38%
same,%Inh,[3],16%
same,%Inh,[4],36%
same,%Inh,[5],99.4%
same,%Inh,[6],99.3%
same,%Inh,[7],0%
same,%Inh,[8],39%
same,%Inh,[9],58%
same,%Inh,[10],0%
Cc1ccc(Nc2ccnc(Nc3ccc4c(c3)CS(=O)(=O)C4)n2)cc1O.Cl [GW579362],%Inh,[1],29%
same,%Inh,[2],39%
same,%Inh,[3],80%
same,%Inh,[4],90%
same,%Inh,[5],7%
same,%Inh,[6],0%
same,%Inh,[7],0%
same,%Inh,[8],11%
same,%Inh,[9],0%
same,%Inh,[10],0%
Cc1cccc2c(-c3ccncc3)c(-c3ccc(F)cc3)nn12.Cl [GW461487],%Inh,[1],13%
same,%Inh,[2],35%
same,%Inh,[3],10%
same,%Inh,[4],0%
same,%Inh,[5],0%
same,%Inh,[6],0%
same,%Inh,[7],9%
same,%Inh,[8],0%
same,%Inh,[9],0%
same,%Inh,[10],0%
FC(F)(F)c1cc(Br)cc(Nc2nccc(-c3cnn4ncccc34)n2)c1 [GW810578],%Inh,[1],0%
same,%Inh,[2],3%
same,%Inh,[3],0%
same,%Inh,[4],94.2%
same,%Inh,[5],17%
same,%Inh,[6],0%
same,%Inh,[7],1%
same,%Inh,[8],12%
same,%Inh,[9],27%
same,%Inh,[10],9%
O=C(Nc1n[nH]c2cc(-c3ccco3)ccc12)C1CC1 [SB-737447],%Inh,[1],45%
same,%Inh,[2],12%
same,%Inh,[3],27%
same,%Inh,[4],0%
same,%Inh,[5],0%
same,%Inh,[6],0%
same,%Inh,[7],0%
same,%Inh,[8],0%
same,%Inh,[9],12%
same,%Inh,[10],0%
Cn1ccc2ncnc(Oc3ccc(NC(=O)Nc4ccnc(C(F)(F)F)c4)c(Cl)c3)c21,%Inh,[1],13%
same,%Inh,[2],0%
same,%Inh,[3],15%
same,%Inh,[4],0%
same,%Inh,[5],0%
same,%Inh,[6],0%
same,%Inh,[7],3%
same,%Inh,[8],0%
same,%Inh,[9],0%
same,%Inh,[10],0%
Cl.c1ccc(Oc2ccc(Nc3ccnc4cc(-c5ccc(CN6CCNCC6)o5)ccc34)cc2)nc1 [GW567142],%Inh,[1],0%
same,%Inh,[2],34%
same,%Inh,[3],0%
same,%Inh,[4],23%
same,%Inh,[5],0%
same,%Inh,[6],0%
same,%Inh,[7],0%
same,%Inh,[8],10%
same,%Inh,[9],0%
same,%Inh,[10],22%
CC(C)c1nc(-c2cccc(NS(=O)(=O)c3ccccc3)c2)c(-c2ccnc(Nc3ccc4c(c3)CN(C)CC4)n2)s1 [GSK1649598],%Inh,[1],0%
same,%Inh,[2],0%
same,%Inh,[3],20%
same,%Inh,[4],65%
same,%Inh,[5],0%
same,%Inh,[6],0%
same,%Inh,[7],0%
same,%Inh,[8],43%
same,%Inh,[9],0%
same,%Inh,[10],0%
C[C@@H]1CNc2c(sc3ccc4nc(-c5ccncc5)ccc4c23)C(=O)N1,%Inh,[1],30%
same,%Inh,[2],11%
same,%Inh,[3],0%
same,%Inh,[4],0%
same,%Inh,[5],0%
same,%Inh,[6],27%
same,%Inh,[7],7%
same,%Inh,[8],7%
same,%Inh,[9],15%
same,%Inh,[10],0%
COC(=O)Nc1nc2cc(Oc3ccc(NC(=O)Nc4cc(C(F)(F)F)ccc4Cl)cc3)ccc2[nH]1.Cl [GW697465],%Inh,[1],56%
same,%Inh,[2],63%
same,%Inh,[3],15%
same,%Inh,[4],53%
same,%Inh,[5],0%
same,%Inh,[6],0%
same,%Inh,[7],0%
same,%Inh,[8],0%
same,%Inh,[9],0%
same,%Inh,[10],0%
CSc1nccc(-c2c(-c3ccc(F)cc3)ncn2CCCN2CCOCC2)n1.Cl [SB-217146],%Inh,[1],0%
same,%Inh,[2],0%
same,%Inh,[3],0%
same,%Inh,[4],0%
same,%Inh,[5],14%
same,%Inh,[6],19%
same,%Inh,[7],0%
same,%Inh,[8],0%
same,%Inh,[9],0%
same,%Inh,[10],33%
COC(=O)c1cccc(NC(=O)NC2CCN(c3ccnc(NCc4ccc(F)cc4)n3)CC2)c1 [GSK1379860],%Inh,[1],0%
same,%Inh,[2],20%
same,%Inh,[3],19%
same,%Inh,[4],2%
same,%Inh,[5],0%
same,%Inh,[6],0%
same,%Inh,[7],0%
same,%Inh,[8],32%
same,%Inh,[9],0%
same,%Inh,[10],0%
O=c1[nH]cc(-c2ccc(O)cc2)c2sc(-c3ccncc3)cc12 [GSK1033723],%Inh,[1],0%
same,%Inh,[2],65%
same,%Inh,[3],19%
same,%Inh,[4],27%
same,%Inh,[5],0%
same,%Inh,[6],0%
same,%Inh,[7],8%
same,%Inh,[8],0%
same,%Inh,[9],0%
same,%Inh,[10],13%
CNC(=O)c1ccccc1Nc1nc(Nc2cccc(CS(C)(=O)=O)c2)ncc1C.O=CO [GSK1520489],%Inh,[1],55%
same,%Inh,[2],52%
same,%Inh,[3],84%
same,%Inh,[4],79%
same,%Inh,[5],11%
same,%Inh,[6],28%
same,%Inh,[7],84%
same,%Inh,[8],56%
same,%Inh,[9],2%
same,%Inh,[10],97.9%
CC(C)S(=O)(=O)N1CCN(Cc2ccc3c(c2)nc(NC(=O)c2ccsc2)n3C[C@H](O)c2ccccc2)CC1 [GW635815],%Inh,[1],0%
same,%Inh,[2],15%
same,%Inh,[3],35%
same,%Inh,[4],24%
same,%Inh,[5],0%
same,%Inh,[6],27%
same,%Inh,[7],8%
same,%Inh,[8],6%
same,%Inh,[9],25%
same,%Inh,[10],0%
CC(=O)c1c(-c2ccncc2)[nH]c(-c2ccncc2)c1C [GW493036],%Inh,[1],50%
same,%Inh,[2],91.1%
same,%Inh,[3],19%
same,%Inh,[4],16%
same,%Inh,[5],0%
same,%Inh,[6],47%
same,%Inh,[7],0%
same,%Inh,[8],16%
same,%Inh,[9],0%
same,%Inh,[10],18%
CC(=O)Nc1nc2cnc(Nc3cc(NC(=O)c4cccc(CC(C)(C)C#N)c4)ccc3C)nc2s1,%Inh,[1],0%
same,%Inh,[2],4%
same,%Inh,[3],33%
same,%Inh,[4],53%
same,%Inh,[5],13%
same,%Inh,[6],0%
same,%Inh,[7],20%
same,%Inh,[8],21%
same,%Inh,[9],0%
same,%Inh,[10],7%
Cn1ccc2ncnc(Oc3ccc(NC(=O)Nc4cccc(C(F)(F)F)c4)c(F)c3)c21,%Inh,[1],0%
same,%Inh,[2],17%
same,%Inh,[3],0%
same,%Inh,[4],0%
same,%Inh,[5],0%
same,%Inh,[6],34%
same,%Inh,[7],2%
same,%Inh,[8],0%
same,%Inh,[9],16%
same,%Inh,[10],0%
CN1CCN(CCNc2nc3cc(Oc4ccc(NC(=O)Nc5cc(C(F)(F)F)ccc5F)cc4)ccc3[nH]2)CC1.Cl.Cl [GW768504],%Inh,[1],20%
same,%Inh,[2],0%
same,%Inh,[3],0%
same,%Inh,[4],0%
same,%Inh,[5],0%
same,%Inh,[6],2%
same,%Inh,[7],0%
same,%Inh,[8],0%
same,%Inh,[9],8%
same,%Inh,[10],0%
O=C(Nc1cccc(Oc2ccc3nccn3n2)c1)Nc1cccc(C(F)(F)F)c1,%Inh,[1],6%
same,%Inh,[2],37%
same,%Inh,[3],14%
same,%Inh,[4],35%
same,%Inh,[5],66%
same,%Inh,[6],63%
same,%Inh,[7],0%
same,%Inh,[8],0%
same,%Inh,[9],31%
same,%Inh,[10],38%
CC(C(=O)NC1CCN(c2ccnc(Nc3ccc(F)cc3)n2)C1)c1ccc(Cl)cc1 (centres unmarked) [GSK1379713],%Inh,[1],21%
same,%Inh,[2],0%
same,%Inh,[3],1%
same,%Inh,[4],4%
same,%Inh,[5],0%
same,%Inh,[6],6%
same,%Inh,[7],0%
same,%Inh,[8],4%
same,%Inh,[9],0%
same,%Inh,[10],0%
Cc1ccn2nc(-c3ccc(F)cc3)c(-c3ccncc3)c2c1.Cl [GW457859],%Inh,[1],54%
same,%Inh,[2],81%
same,%Inh,[3],15%
same,%Inh,[4],26%
same,%Inh,[5],29%
same,%Inh,[6],13%
same,%Inh,[7],0%
same,%Inh,[8],0%
same,%Inh,[9],0%
same,%Inh,[10],0%
Cc1ccc(C(=O)Nc2ccc(Oc3ccc4nc(NC(=O)C5CC5)cn4c3)c(F)c2)c(=O)n1-c1ccccc1,%Inh,[1],26%
same,%Inh,[2],44%
same,%Inh,[3],34%
same,%Inh,[4],77%
same,%Inh,[5],0%
same,%Inh,[6],26%
same,%Inh,[7],0%
same,%Inh,[8],0%
same,%Inh,[9],0%
same,%Inh,[10],2%
Cn1ccc2ncnc(Oc3ccc(NC(=O)Nc4cnn(C(C)(C)C)c4)c(Cl)c3)c21,%Inh,[1],17%
same,%Inh,[2],3%
same,%Inh,[3],100%
same,%Inh,[4],0%
same,%Inh,[5],0%
same,%Inh,[6],3%
same,%Inh,[7],0%
same,%Inh,[8],0%
same,%Inh,[9],3%
same,%Inh,[10],0%
O=C(Nc1ccc(Oc2ccc3nc(NC(=O)C4CC4)cn3n2)c(F)c1)c1cccn(-c2ccccc2)c1=O,%Inh,[1],1%
same,%Inh,[2],22%
same,%Inh,[3],22%
same,%Inh,[4],76%
same,%Inh,[5],0%
same,%Inh,[6],56%
same,%Inh,[7],0%
same,%Inh,[8],0%
same,%Inh,[9],48%
same,%Inh,[10],0%
COc1cc2c(Nc3ccc(NC(=O)c4ccccc4)cc3)ncnc2cc1OCCCN1CCOCC1 [GSK301329],%Inh,[1],0%
same,%Inh,[2],27%
same,%Inh,[3],14%
same,%Inh,[4],0%
same,%Inh,[5],3%
same,%Inh,[6],14%
same,%Inh,[7],1%
same,%Inh,[8],0%
same,%Inh,[9],0%
same,%Inh,[10],0%
N#Cc1cccc(C(=O)NC2CCN(c3ccnc(Nc4ccc(F)cc4)n3)C2)c1 (centres unmarked) [GSK1379708],%Inh,[1],0%
same,%Inh,[2],37%
same,%Inh,[3],0%
same,%Inh,[4],21%
same,%Inh,[5],9%
same,%Inh,[6],0%
same,%Inh,[7],0%
same,%Inh,[8],14%
same,%Inh,[9],0%
same,%Inh,[10],0%
C[C@@H]1CCN(C(=O)N2CCCC2)C[C@@H]1N(C)c1ncnc2[nH]ccc12,%Inh,[1],8%
same,%Inh,[2],0%
same,%Inh,[3],0%
same,%Inh,[4],0%
same,%Inh,[5],0%
same,%Inh,[6],0%
same,%Inh,[7],0%
same,%Inh,[8],86%
same,%Inh,[9],48%
same,%Inh,[10],0%
